Experimental data from PubChem BioAssay (NCATS).
Where “and” joins values, the source holds several entries; their conditions need not be identical. Equal entries are not always repeated. Results filed as inconclusive are left out. Calls of active or inactive are those of the source. Calls come from the whole dose curve; as a rule, active = well fitted curve in the direction sought with a large enough effect; inconclusive = small, poorly fitted or top-dose-only effect, or another doubt; inactive = no such curve, though single readings can be large; an effect the other way counts as inactive or inconclusive.

Tests used:
[1] = Viability qHTS for spleen associated tyrosine kinase inhibitor (SYKi) drug resistant MV4-11 cells (AID 1963824); note: nearly all actives have a fitted effect of over 35% in size
Method in brief: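 SYK-inhibitor-resistant MV4-11 AML cells were seeded at 500 per well onto compound and cultured 72 hours (37 °C, 5% CO2). CellTiter-Glo was then added, and after 10 min at room temperature, luminescence gave viability.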

[2] = Quantitative highthroughput screen to assess conditional lethalithy of SEM cells grown in Human Plasma-Like Medium with dialyzed fetal bovine serum (HPLM+ds) (AID 1963882); note: nearly all actives have a fitted effect of over 35% in size; for Viability: series mostly up to about 46 µM
Method in brief: (§1)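 Each medium arm—HPLM with 10% dialyzed FBS, or RPMI1640 with 5 mM glucose and 10% untreated or dialyzed FBS—was screened against an 11-point, 3-fold compound titration for 48 h at 37 °C, with CellTiter-Glo luminescence as endpoint.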

[3] = Quantitative highthroughput screen to assess conditional lethalithy of SEM cells grown in RPMI1640 with unreated serum (RPMI+s) (AID 1963883); note: nearly all actives have a fitted effect of over 35% in size;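 for Viability: 100% = DMSO wells and 0% = empty wells without cells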
Method in brief: as §1

[4] = Cellular viability qHTS for adrenocortical cancer (ACC) cell line NCI-H295R (AID 1963990); note: nearly all actives have a fitted effect of over 60% in size
Method in brief: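 Adrenocortical carcinoma cells, suspended at 300 000 cells/mL in serum-free DMEM plus ITS, rested overnight before pin transfer of compound. After two days' incubation, ATP-dependent luminescence was recorded and curve-fitted.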

[5] = Quantitative highthroughput screen to assess conditional lethalithy of SEM cells grown in RPMI1640 with dialyzed fetal bovine serum (RPMI+ds) (AID 1963884); note: nearly all actives have a fitted effect of over 35% in size;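 for Viability: series mostly up to about 46 µM; 100% = DMSO control wells and 0% = empty wells without cells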
Method in brief: as §1

[6] = Cellular viability qHTS for adrenocortical cancer (ACC) cell line SW-13 (AID 1963989); conditions: SW-13 ACC cells viability, CellTiter-Glo, 48 h; activity (max response): active compounds read low; note: nearly all actives have a fitted effect of over 65% in size;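 for activity (max response): cells grown in serum-free medium with ITS supplement; % is set by controls: 0 for no effect and ±100 for the full control effect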
Method in brief: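 IC50 and maximal-response values come from four-parameter logistic fits of titration data. SW-13 cells in serum-free medium received compounds (up to 46 uM final) for 48 h before CellTiter-Glo luminescence.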

[7] = Quantitative highthroughput screen to assess conditional lethalithy of P12 Ichikawa cells grown in Human Plasma-Like Medium with dialyzed fetal bovine serum (HPLM+ds) (AID 1963879); conditions: Potency: viability; note: nearly all actives have a fitted effect of over 35% in size; for Viability: series mostly up to about 46 µM
Method in brief: as §1

[8] = Quantitative highthroughput screen to assess conditional lethalithy of P12 Ichikawa cells grown in RPMI1640 with untreated serum (RPMI+s) (AID 1963881); conditions: Potency: viability; note: nearly all actives have a fitted effect of over 35% in size;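 for Viability: series mostly up to about 46 µM; 100% = DMSO wells and 0% = empty wells without cells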
Method in brief: as §1

[9] = Quantitative highthroughput screen to assess conditional lethalithy of P12 Ichikawa cells grown in RPMI1640 with dialyzed fetal bovine serum (RPMI+ds) (AID 1963880); conditions: Potency: P12-Ichikawa viability; note: nearly all actives have a fitted effect of over 35% in size;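 for Viability: 100% = DMSO wells and 0% = empty wells on each plate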
Method in brief: as §1

[10] = Quantitative highthroughput screen to assess conditional lethalithy of NOMO1 cells grown in Human Plasma-Like Medium with dialyzed fetal bovine serum (HPLM+ds) (AID 1963878); note: nearly all actives have a fitted effect of over 35% in size;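 for Viability: 100% = DMSO wells and 0% = empty wells on each plate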
Method in brief: as §1
Potency is the fitted concentration of half-maximal effect.

CS(=O)(=O)N(Cc1ccco1)CC(O)Cn1c2ccccc2c2ccccc21 (stereo not given)
inactive: Potency [4]
active: Potency [1] 16.4 µM and 16.6 µM | Potency [2] 18.7 µM | Potency [3] 14.8 µM

CC(=O)c1c(C)c2cnc(Nc3ccc(N4CCNCC4)cn3)nc2n(C2CCCC2)c1=O
active: Potency [1] 184 nM and 5.25 µM | Potency [3] 4.69 µM | Potency [5] 5.26 µM | Potency [4] 25.1 µM

CC(=O)Nc1nc(C)c(-c2ccc(Cl)c(S(=O)(=O)NCCO)c2)s1
active: Potency [1] 0.92 µM | Potency [2] 4.18 µM | Potency [3] 2.64 µM | Potency [5] 1.66 µM | Potency [6] 17.8 µM | Potency [4] 25.1 µM

Cc1cc(-c2ccc(CC(=O)Nc3ccc(-c4cccnc4)cc3)cc2)ccn1
active: Potency [1] 11.8 µM | Potency [7] 6.62 µM | Potency [8] 16.6 µM | Potency [2] 6.62 µM | Potency [3] 10.5 µM
inactive: activity (max response) [6] -19.6% | Potency [4]

O=C(CCCN1CCN(c2ccc(F)cc2)CC1)NC1c2ccccc2CSc2ccccc21 (stereo not given)
active: Potency [1] 14.6 µM
inactive: Potency [2] | activity (max response) [6] -20.8%

N=C(N)c1ccc(OCCCCCOc2ccc(C(=N)N)cc2)cc1
inactive: Potency [7] | Potency [9]
active: Potency [1] 4.22 µM and 1.66 µM | Potency [6] 16.4 µM and 15.8 µM

O=c1ncn2nc(Sc3ccc(F)cc3F)ccc2c1-c1c(Cl)cccc1Cl
inactive: activity (max response) [6] -0.752% | Potency [4]
active: Potency [1] 8.2 µM | Potency [3] 16.6 µM

CO[C@@H]1[C@H](N(C)C(=O)c2ccccc2)C[C@H]2O[C@]1(C)n1c3ccccc3c3c4c(c5c6ccccc6n2c5c31)C(=O)NC4
active: Potency [1] 51.7 nM and 59 nM | Potency [7] 2.64 µM | Potency [2] 0.662 µM | Potency [3] 0.743 µM | Potency [5] 0.743 µM

CCOC(=O)[C@@]1(CCCCCCOc2ccc(Cl)cc2)CO1
inactive: Potency [10]
active: Potency [1] 20.9 µM | Potency [3] 11.7 µM

N#CNC(=NCCCCCCOc1ccc(Cl)cc1)Nc1ccncc1
active: Potency [1] 0.0042 µM | Potency [9] 0.0019 µM | Potency [8] 0.0026 µM | Potency [6] 0.0398 µM
inactive: Potency [2] | Potency [3] | Potency [5]

Cc1[nH]cnc1-c1ccc(Cl)cc1
inactive: Potency [1] | activity (max response) [6] 8.54%

O=C(O)CCCCC(CCSCc1ccccc1)SCc1ccccc1 (stereo not given)
inactive: Potency [2] | Potency [3] | activity (max response) [6] -7.05%
active: Potency [1] 13.2 µM | Potency [7] 14.8 µM

CC(C)n1c(/C=C/[C@H](O)C[C@H](O)CC(=O)O)c(-c2ccc(F)cc2)c2ccccc21
active: Potency [1] 1.32 µM | Potency [6] 17.8 µM

C[N+](C)([O-])CCNc1ccc(NCC[N+](C)(C)[O-])c2c1C(=O)c1c(O)ccc(O)c1C2=O
active: Potency [1] 0.934 µM | Potency [7] 1.66 µM | Potency [8] 0.743 µM | Potency [2] 1.18 µM | Potency [3] 0.296 µM | Potency [5] 0.743 µM
inactive: Potency [4]

CN1CCN(c2c(F)cc3c(=O)c(C(=O)O)cn4c3c2OCN4C)CC1
inactive: Potency [1] | Potency [7] | Potency [9] | activity (max response) [6] -1.01% | Potency [4]

Nc1nc(NCCNc2ncc(-n3ccnc3)c(-c3ccc(Cl)cc3Cl)n2)ccc1[N+](=O)[O-]
active: Potency [1] 3.72 µM
inactive: Potency [7] | Potency [9] | Potency [8] | Potency [2] | Potency [3] | activity (max response) [6] -10% | Potency [4]

C=CCc1cccc(/C=N/NC(=O)CN2CCN(Cc3ccccc3)CC2)c1O
active: Potency [1] 6.61 µM | Potency [6] 8.91 µM

CCCc1ncc(C[n+]2ccccc2C)c(N)n1
inactive: Potency [1] | activity (max response) [6] -17.3%

Nc1nc(=O)n([C@H]2C[C@H](O)[C@@H](CO)O2)cc1F
active: Potency [1] 0.0295 µM | Potency [9] 0.0833 µM | Potency [8] 0.105 µM

CCOC(=O)[C@H](CCc1ccccc1)N[C@H]1CCc2ccccc2N(CC(=O)O)C1=O
active: Potency [1] 16.6 µM | Potency [10] 16.6 µM
inactive: activity (max response) [6] -3.37% | Potency [4]

O=C(Nc1ncc(-c2cc(C(F)F)nn2-c2c(Cl)cccc2Cl)s1)C1CC1
active: Potency [1] 0.372 µM | Potency [7] 0.935 µM | Potency [9] 1.18 µM | Potency [8] 0.935 µM | Potency [2] 1.32 µM | Potency [3] 1.18 µM | Potency [5] 1.32 µM | Potency [6] 0.316 µM

CC(C)(O)CC(=O)NCCn1ccc2ncnc(Nc3ccc(Oc4cccc(C(F)(F)F)c4)c(Cl)c3)c21
active: Potency [1] 9.2 µM and 6.61 µM | Potency [7] 9.35 µM | Potency [3] 20.9 µM | Potency [6] 14.1 µM | Potency [4] 8.91 µM
